Assay results reported in the supplement of paper PMC6555819.

Key:
Test in all cases: PBM binding z-score (relative to random genomic background probes); higher = stronger binding; sequences stand for … in GC…GCGATTGACAGCGTAGAATGAAGG
[1] = test system: FXR:RXRa (NR concentration 270 nM, RXRa partner concentration 90 nM)
Method in brief: (§1)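 Ligand-free nuclear receptor dimers were applied to custom Agilent 4×180K protein-binding microarrays whose double-stranded probes carried direct-repeat seeds, single-nucleotide variants, half-site ablations and random human genomic background sequences in 34-nt variable regions. Incubation lasted 1 h. Binding z-scores were computed against the random background probes from regression-normalized fluorescence.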

[2] = test system: LXRa:RXRa (NR concentration 270 nM, RXRa partner concentration 90 nM)
Method in brief: as §1

[3] = test system: LXRa homodimer (NR concentration 270 nM)
Method in brief: as §1

[4] = test system: LXRb:RXRa (NR concentration 270 nM, RXRa partner concentration 90 nM)
Method in brief: as §1

[5] = test system: LXRb homodimer (NR concentration 270 nM)
Method in brief: as §1

[6] = test system: PPARa:RXRa (NR concentration 270 nM, RXRa partner concentration 90 nM)
Method in brief: as §1

[7] = test system: PPARg:RXRa (NR concentration 180 nM, RXRa partner concentration 90 nM)
Method in brief: as §1

[8] = test system: PPARg:RXRa 270nM:90nM, anti-RXR (NR concentration 270 nM, RXRa partner concentration 90 nM)
Method in brief: as §1

[9] = test system: PPARg:RXRa 30nM:10nM, anti-RXR (NR concentration 30 nM, RXRa partner concentration 10 nM)
Method in brief: as §1

[10] = test system: PPARg:RXRa 90nM:30nM, anti-RXR (NR concentration 90 nM, RXRa partner concentration 30 nM)
Method in brief: as §1

[11] = test system: PPARg:RXRa DBDmut IVT, anti-RXR (DBD mutation: RXRa K156A/R161A, NR concentration 270 nM, RXRa partner concentration 90 nM)
Method in brief: as §1

[12] = test system: PPARg:RXRa IVT, anti-PPARg (NR concentration 270 nM, RXRa partner concentration 90 nM)
Method in brief: as §1

[13] = test system: PPARg DBDmut:RXRa IVT, anti-PPARg (DBD mutation: PPARg1 K132A/R137A, NR concentration 270 nM, RXRa partner concentration 90 nM)
Method in brief: as §1

[14] = test system: PPARg DBDmut IVT, anti-PPARg (DBD mutation: PPARg1 K132A/R137A, NR concentration 270 nM)
Method in brief: as §1

[15] = test system: PPARg homodimer (NR concentration 180 nM)
Method in brief: as §1

[16] = test system: PXR:RXRa (NR concentration 270 nM, RXRa partner concentration 90 nM)
Method in brief: as §1

[17] = test system: PXR homodimer (NR concentration 270 nM)
Method in brief: as §1

[18] = test system: RARa:RXR (NR concentration 270 nM, RXRa partner concentration 90 nM)
Method in brief: as §1

[19] = test system: RARa homodimer (NR concentration 270 nM)
Method in brief: as §1

[20] = test system: RARb:RXRa (NR concentration 270 nM, RXRa partner concentration 90 nM)
Method in brief: as §1

| Sequence | PBM binding z-score [1] | PBM binding z-score [2] | PBM binding z-score [3] | PBM binding z-score [4] | PBM binding z-score [5] | PBM binding z-score [6] | PBM binding z-score [7] | PBM binding z-score [8] | PBM binding z-score [9] | PBM binding z-score [10] | PBM binding z-score [11] | PBM binding z-score [12] | PBM binding z-score [13] | PBM binding z-score [14] | PBM binding z-score [15] | PBM binding z-score [16] | PBM binding z-score [17] | PBM binding z-score [18] | PBM binding z-score [19] | PBM binding z-score [20] |
| --- | --- | --- | --- | --- | --- | --- | --- | --- | --- | --- | --- | --- | --- | --- | --- | --- | --- | --- | --- | --- |
| ATTGAAAGGTCGAAGGTGAGTATACCCACCCGAA | 4.77 | 3.47 | 0.632 | 2.97 | 0.961 | 4.74 | 5.11 | 5.53 | 2.82 | 5.09 | 0.108 | 2.82 | 1.09 | 0.602 | 2.51 | 3.15 | 0.394 | 4.57 | 0.818 | 3.83 |
| TGATATAGGTAAAAGGTGAAAGTCGGTGTGGTAA | 1.72 | 1.59 | 0.194 | 1.96 | 0.256 | 5.88 | 9.54 | 8.88 | 8.67 | 9.7 | 5.38 | 5.55 | 1.59 | 1.77 | 1.8 | 1.68 | 0.555 | 2.78 | 1.18 | 2.05 |
| ACTAGTTGGTTAGCTGAGGTCACACACAATTCGG | 2.92 | 3.56 | 3.63 | 3.49 | 0.944 | 3.95 | 1.63 | 2.35 | 0.884 | 1.41 | 0.671 | 2.34 | 0.586 | 0.524 | 3.15 | 5.03 | 2.31 | 4.59 | 1.66 | 3.06 |
| TAGCCCAGGTCATGGGCCAGTATACCACGCGAAC | 5.49 | 3.68 | 0.403 | 2.34 | -0.434 | 4.31 | 3.87 | 3.37 | 0.448 | 2.04 | 0.271 | 2.71 | 0.391 | -0.431 | 0.53 | 2.24 | -0.39 | 2.96 | 0.0198 | 3.78 |
| GCATATAGGTAATACAAGGTTAAAGTCCGATTGT | 0.589 | 5.43 | 4.13 | 2.63 | -0.0858 | 2.39 | 1.69 | 1.5 | 0.655 | 0.992 | 4.38 | 3.23 | 0.799 | 0.913 | 1.39 | 2.6 | 0.613 | 2.53 | 0.428 | 0.87 |
| GCTATTAGTTGAAAGGGCGACCGAATGATTCTCG | -0.184 | 0.0609 | -0.118 | 0.0118 | -0.239 | 0.973 | 1.72 | 3.27 | 1.2 | 3.05 | 0.652 | -0.0504 | -0.223 | -0.65 | 0.251 | -0.1 | -0.523 | 0.097 | -0.0879 | 0.699 |
| TCTCGGAGAACACGAAGGTCAGAGCTTTCCAGAG | -0.456 | 0.775 | -0.321 | 0.915 | -0.994 | 1.59 | 0.33 | 1.41 | 2.09 | 1.74 | 1.08 | 0.106 | -2.09 | -1.27 | 0.419 | 1.29 | -0.535 | 1.67 | -0.665 | 2.49 |
| GGGACTGGGGCAAAGCAGGTTACCATAAGGTTGG | 0.776 | 0.705 | 0.405 | 1.24 | 1.22 | 2.6 | 3.59 | 3.37 | 0.646 | 2.33 | 4.85 | 5.97 | 0.631 | 0.017 | 1.03 | 1.21 | 0.82 | 1.18 | -0.119 | 1.39 |
| GCTGCTAGGTCACGTTGGTCAGCTAACGGGTACG | 3.59 | 2.38 | 0.0398 | 1.73 | -0.378 | 3.5 | 3.91 | 3.87 | 1.1 | 2.79 | 5.22 | 4.99 | 0.1 | -0.257 | 1.72 | 1.74 | -0.356 | 2.81 | -0.306 | 4.18 |
| CCCGACAGGTGAAAGGTAACTCAGTCTGGTACGC | 0.639 | 0.898 | -0.133 | 0.876 | -0.143 | 3.39 | 5.1 | 5.75 | 3.73 | 5.61 | 1.64 | 2.67 | -0.316 | -0.825 | 0.815 | 0.798 | 0.0265 | 1.73 | 0.375 | 1.09 |
| ATCTCTAGGTAAGACGCAGTTCAGTGAAGAACGC | 0.238 | 0.0302 | 0.0448 | -0.176 | 0.151 | -0.0926 | 0.38 | 0.423 | 0.101 | 0.323 | 1.69 | 0.781 | -0.276 | 0.85 | 0.0862 | 0.526 | 0.389 | -0.309 | 0.278 | 0.0267 |
| TTACCAAGGTGAAGTTCGTTGATCCCTCTGTAGA | 1.07 | 1.09 | -0.342 | 0.617 | -0.644 | 1.98 | 1.16 | 2.35 | 0.877 | 2.05 | 2.04 | 2.68 | 0.229 | 0.131 | 0.308 | 1.23 | 0.329 | 0.86 | -0.298 | 1.75 |
| GGAACGAGTGCAAAGTTGATAGCATCTGTCGACG | 0.106 | -0.0741 | -0.379 | -0.315 | -0.482 | 1.8 | 2.13 | 3.33 | 0.95 | 3.02 | -0.204 | 0.102 | -0.12 | 0.22 | -0.16 | 0.715 | 0.211 | 0.728 | -0.6 | 0.396 |
| CCGACTGGGGCAAAGGTTAACATACTCAGTACGA | 2.41 | 2.19 | 0.28 | 2.96 | -0.551 | 6.17 | 11.3 | 9.21 | 9.81 | 10.1 | 4.64 | 6.54 | 0.226 | -0.237 | 1.61 | 3.12 | -0.0875 | 4.64 | 0.346 | 2.77 |
